Screening results from PubChem BioAssay.
C diff growth: C. difficile growth inhibition. Clostridium difficile clinical isolate growth, OD600, 24 h; active compounds read low. growth activity, negative = inhibition, % at 16 µg/mL (by protocol). 0.25% of 86,000 active;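 active = mean growth activity at or below -80% and every replicate also at or below -80%; inconclusive = mean at or below -80% but some replicate above -80%; inactive = mean growth activity above -80%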;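 note: 0% = DMSO wells and -100% = levofloxacin 16 µg/mL wells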
T cruzi growth-1: blocks T. cruzi growth in NIH3T3 culture; 5.9% of 77,000 active; T. cruzi beta-gal in NIH3T3, GalScreen luminescence, 90 h; AID 624255; inhibition, % at 8.34 µM;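 active = mean inhibition above about 93%, with at least 55% of replicates each passing it, limit read from the data, passing the limit was not always enough; inconclusive = only one of those two conditions holds; inactive = neither condition holds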
Pf Dd2 growth: blocks growth of Plasmodium falciparum Dd2 parasites; P. falciparum Dd2 growth, SYBR Green, 72 h; active compounds read low; activity change, % at 10 µM; 2.3% of 94,000 active; AID 1159554; in the data active = activity change below about -80%; inconclusive = no clear call, values can overlap the other calls
T cruzi growth-2: inhibitors of T. cruzi proliferation; shares compounds with T cruzi growth-1; T. cruzi beta-gal in NIH3T3, GalScreen luminescence, 90 h; inhibition, % at 8.35 µM; 72% of 5,600 active;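 active = mean replicate inhibition above about 95% and at least 55% of replicates individually reaching it, limit read from the data; inconclusive = only one of the two criteria is met; inactive = neither criterion is met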
T cruzi growth-3: inhibitors of T. cruzi proliferation. shares compounds with T cruzi growth-1. T. cruzi beta-gal in NIH3T3, GalScreen luminescence, 90 h. inhibition, % at 2.09 µM. 21% of 5,600 active. AID 651740;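 active = mean inhibition above about 95%, with at least 55% of replicates also reaching it, limit read from the data; inconclusive = meets just one of the two conditions; inactive = meets neither condition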;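 note: plate controls were neutral control median for no effect and positive control median for full effect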
NIH3T3 tox: cytotoxicity in mouse NIH/3T3 fibroblasts. 14% of 5,600 active. shares compounds with T cruzi growth-1. cytotoxicity (signal decrease), % at 8.35 µM. NIH/3T3 viability, CellTiter-Glo ATP luminescence, 90 h. AID 651742;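 active = mean signal decrease across replicates above about 35% based on untreated-well scatter, with enough replicates individually passing, limit read from the data; inconclusive = no rule stated though some were filed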;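 note: 0% = median of neutral control wells and 100% = median of positive control wells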
3T3 cytotox 2: NIH/3T3 (mouse) viability loss | shares compounds with T cruzi growth-1 | NIH/3T3 viability, CellTiter-Glo ATP luminescence, 90 h | inhibition, % at 24.9 µM | 56% of 5,600 active | AID 651744;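 active = mean loss of cell viability signal at or above a set limit, and enough replicates individually reaching it; inconclusive = meets only the mean limit or only the replicate share; inactive = meets neither condition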;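 note: 0% = median of neutral control wells and 100% = median of positive control wells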
* marks the source's active call; other numbers are inactive results; ? = inconclusive; nt = no result shown. This is a sample that favours compounds with a hit; in the whole collection about 6.8% have one here.

SMILES	C diff growth	T cruzi growth-1	Pf Dd2 growth	T cruzi growth-2	T cruzi growth-3	NIH3T3 tox	3T3 cytotox 2
O=C(N[C@H]1CC[C@@H](CCn2cc(-c3ccc(F)cc3)nn2)O[C@@H]1CO)c1cnccn1	0	nt	-1	nt	nt	nt	nt
C[C@@H]1CN([C@H](C)CO)C(=O)c2cccc(NC(=O)c3ccncc3)c2O[C@@H]1CN(C)Cc1ccc(C(=O)Nc2ccccc2N)cc1	1	90*	-47	103*	77	4	33*
C[C@@H]1CN([C@@H](C)CO)S(=O)(=O)c2ccc(C#CC3CCCC3)cc2O[C@H]1CN(C)C(=O)Cc1ccccc1	-5	nt	?	nt	nt	nt	nt
COc1ccc(S(=O)(=O)Nc2ccc3c(c2)C(=O)N([C@@H](C)CO)C[C@@H](C)[C@H](CN(C)S(=O)(=O)c2ccc(Cl)cc2)OCCCC[C@@H](C)O3)cc1	-4	?	-37	105*	104*	10	33*
C[C@H](CO)N1C[C@H](C)[C@@H](CN(C)Cc2ccccn2)Oc2ncc(C#CC3(O)CCCC3)cc2C1=O	-4	19	32	nt	nt	nt	nt
COc1ccc2c3c(n(C)c2c1)[C@H](CO)N(C(=O)C1CC1)CC31CN(C(=O)Nc2cccc(F)c2)C1	-3	nt	-63	nt	nt	nt	nt
Cc1ccc(-c2ccc3c(c2)O[C@H](CN(C)C(=O)C2CCCCC2)[C@H](C)CN([C@H](C)CO)S3(=O)=O)cc1	nt	121*	-29	96*	?	29	105*
CO[C@H]1CN(C)C(=O)c2cc(NS(C)(=O)=O)ccc2OC[C@H](C)N(C(=O)C2CCC2)C[C@@H]1C	nt	41	-23	nt	nt	nt	nt
CCCN(C)C[C@@H]1Oc2cc(-c3ccccc3C)ccc2S(=O)(=O)N([C@@H](C)CO)C[C@H]1C	nt	nt	30	nt	nt	nt	nt
COc1cccc(S(=O)(=O)N2CC[C@H]3[C@@H](CO)N(C)c4ccc(C5=CCCCC5)cc4[C@H]32)c1	-1	39	-19	nt	nt	nt	nt
COc1ccc(S(=O)(=O)N(C)C[C@H]2OCc3ccccc3-c3c(n(C)c4ccccc34)C(=O)N([C@H](C)CO)C[C@@H]2C)cc1	nt	-13	22	nt	nt	nt	nt
COc1ccc(NC(=O)N2CC[C@@H]3[C@@H](CO)N(C)c4ccc(Br)cc4[C@@H]32)cc1	16	29	-8	nt	nt	nt	nt
C[C@@H]1CN([C@H](C)CO)S(=O)(=O)c2ccc(C3=CCCC3)cc2O[C@H]1CN(C)S(=O)(=O)c1ccc(F)cc1	6	116*	-41	107*	83	17	25*
C[C@H](CO)N1C[C@H](C)[C@H](CN(C)C(=O)C2CCCCC2)Oc2ncc(/C=C/c3ccccc3)cc2C1=O	-6	85	?	nt	nt	nt	nt
C[C@@H]1CN([C@H](C)CO)C(=O)c2cccc(NC(=O)c3ccncc3)c2O[C@@H]1CN(C)Cc1ccc2c(c1)OCO2	1	32	-2	nt	nt	nt	nt
C[C@@H](O)C#Cc1ccc2c(c1)O[C@@H](CN(C)C(=O)C1CC1)[C@@H](C)CN([C@@H](C)CO)S2(=O)=O	nt	-19	18	nt	nt	nt	nt
C[C@H](CO)N1C[C@H](C)[C@H](CN(C)Cc2ccccc2)Oc2ncc(C#Cc3ccc(F)cc3)cc2C1=O	23	55	-26	nt	nt	nt	nt
C[C@H](NC(=O)C[C@@H]1CC[C@H]2[C@@H](COC[C@@H](O)CN2Cc2ccc(C(F)(F)F)cc2)O1)c1ccccc1	-19	26	-4	nt	nt	nt	nt
O=C(C[C@H]1C=C[C@H](NC(=O)c2ccccc2)[C@@H](CO)O1)Nc1ccc(-c2ccccc2)cc1	7	5	9	nt	nt	nt	nt
COc1ccc(C#Cc2ccc3c(c2)O[C@@H](CN(C)C(=O)NC2CCCCC2)[C@@H](C)CN([C@H](C)CO)S3(=O)=O)cc1	3	?	-81*	95*	113*	-11	18
C/C=C/c1ccc([C@H]2[C@H](CO)N3CCCCN(S(=O)(=O)c4ccc(F)cc4)C[C@@H]23)cc1	38	111*	1	108*	57	22	102*
COc1ccc(-c2cn(CC[C@@H]3CC[C@@H](NS(=O)(=O)c4ccccc4C)[C@@H](CO)O3)nn2)cc1	-2	-7	-2	nt	nt	nt	nt
C[C@@H]1CCCCO[C@H](CN(C)C(=O)Nc2cccc3ccccc23)[C@@H](C)CN([C@H](C)CO)C(=O)c2cc(NS(=O)(=O)c3ccc(F)cc3)ccc2O1	-18	27	-36	nt	nt	nt	nt
CCS(=O)(=O)Nc1ccc2c(c1)C(=O)N(C)C[C@H](OC)[C@@H](C)CN(CCC(F)(F)F)[C@@H](C)CO2	nt	-8	6	nt	nt	nt	nt
CC(C)C#Cc1ccc([C@H]2[C@@H](C#N)N(C(=O)c3ccccn3)[C@H]2CO)cc1	4	?	-42	100*	103*	9	12
SMILES	C diff growth	T cruzi growth-1	Pf Dd2 growth	T cruzi growth-2	T cruzi growth-3	NIH3T3 tox	3T3 cytotox 2
CN(C)CCCNC(=O)[C@@H]1[C@@H](CO)[C@@H]2Cn3c(ccc(-c4ccc(F)cc4)c3=O)[C@@H]2N1C	3	-29	-5	nt	nt	nt	nt
CNC(=O)C[C@@H]1CC[C@H]2[C@H](COc3ccc(NC(=O)Nc4ccc(F)c(F)c4)cc3C(=O)N2C)O1	-3	-13	-3	nt	nt	nt	nt
Cc1ccc(-c2ccc3c(c2)O[C@H](CN(C)C(=O)C2CCC2)[C@H](C)CN([C@@H](C)CO)S3(=O)=O)cc1	11	121*	-50	83	73	41*	78*
C/C=C/c1ccc([C@@H]2[C@@H](CO)N[C@@H]2CN(CC)C(=O)c2ccccn2)cc1	-6	100*	-18	28	3	-12	11
COc1ccccc1NC(=O)N1CCCCN2[C@H](CO)[C@H](c3ccc(-c4cccc(F)c4)cc3)[C@@H]2C1	-2	115*	-71	101*	110*	22	37*
C[C@@H]1CCCCO[C@H](CN(C)Cc2ccc(C(=O)Nc3ccccc3N)cc2)[C@@H](C)CN([C@H](C)CO)C(=O)c2cc(NS(=O)(=O)c3cn(C)cn3)ccc2O1	11	-8	-11	nt	nt	nt	nt
CN1c2ccc(-c3cccc(F)c3)cc2[C@H]2[C@H](CCN2C(=O)CC2CC2)[C@@H]1CO	2	98*	-4	102*	67	28	2
C[C@@H]1CCCCO[C@H](CN(C)Cc2ccc(Cl)c(Cl)c2)[C@@H](C)CN([C@H](C)CO)C(=O)c2cc(NC(=O)Nc3ccc4c(c3)OCO4)ccc2O1	-2	103*	8	107*	105*	25	13
C[C@H]1CN([C@@H](C)CO)S(=O)(=O)c2ccc(Br)cc2O[C@@H]1CN(C)Cc1cncnc1	8	28	-9	nt	nt	nt	nt
